# Hits are enriched below; roughly 2.3% of the tested compounds scored in any of these assays.
# TDP43 rescue = rescues yeast growth from TDP-43 toxicity; TDP-43 expressing yeast growth rescue, BacTiter-Glo, 24 h; Potency, µM (series often up to 46.1 µM), inactives show at the top dose growth rescue (activation), usual class: activators; 410,000 compounds, 1.8% hits; further: % of control where 0% means no effect; nearly all actives have a fitted effect of over 50% in size
#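 Growth rescue of TDP-43-toxic yeast measured as ATP luminescence (BacTiter-Glo). Cells grown to mid-log in raffinose, induced in galactose at OD600=0.02, exposed to compound 24 hr at 30 deg C.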
# uPA surface inh = cell surface uPA generation inhibition. cell surface uPA generation assay, qHTS. 330,000 compounds, 0.31% hits. Potency, µM (top dose mostly 38.3 µM), for the others: at the top dose activity change, negative = inhibition, hits mostly inhibitors. AID 540303; active means well fitted inhibition curve with a large enough effect; inconclusive means small, poorly fitted or top-dose-only effect; inactive means no such curve, though single readings can be large or run the other way; tested in mouse RAW 264.7 cells; further: on the % scale 0 is the no-effect control and ±100 the full control effect; nearly all actives have a fitted effect of over 55% in size
# FUS suppressor = suppressors of FUS proteinopathy in yeast | S. cerevisiae FUS-expressing, growth rescue, OD600, 24 h | Potency, µM (top dose mostly 76.6 µM), hits mostly activators | 390,000 compounds, 0.24% hits;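 further: plate controls were DMSO vehicle for no effect and reference control for full effect; nearly all actives have a fitted effect of over 55% in size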
#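 Absorbance at 600 nm, taken 24hr after compound addition, measured rescue of FUS-yeast growth at 30C. Induction used 2% galactose with seeding at OD 0.005. Controls: CP55940 from 92uM final, DMSO only.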
# BCR signal inh = inhibitors of chronic active B-cell receptor signaling | ABC-DLBCL IkBa-CBG/CBR reporter, luminescence ratio, 4 h | Potency, µM (series often up to 46.1 µM), inactives show top-dose activity change, negative = inhibition, hits mostly inhibitors | 340,000 compounds, 0.05% hits | AID 493014; active means well fitted inhibition curve with a large enough effect in the signal ratio, with a control signal flat, not every such curve was filed as active; inconclusive means small, poorly fitted or top-dose-only effect, or effect the other way, or a change in a side signal; the % refers to the signal ratio;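 further: plate controls were basal doxycycline-induced cells for no effect and cells given 10 µM MG132 for full effect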
#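 Cell line TMD8 (human ABC DLBCL), stably expressing tet-inducible CBG68-IkBa fusion and CBR; IMDM/0.5% FBS; cpd up to 46 uM; dox induction, 4 h, 37C/5% CO2; dual luminescence; green/red ratio; MG132 control.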
# aSyn rescue = alpha-synuclein toxicity inhibition in yeast | Yeast expressing alpha-synuclein, growth rescue, BacTiter-Glo, 24 h | Potency, µM (titrated, usually from 46.1 µM), without a hit: at the highest dose growth rescue (activation), most hits filed as activators | 370,000 compounds, 0.14% hits; further: % of control where 0% means no effect; nearly all actives have a fitted effect of over 65% in size
#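 Readout is rescue of growth in alpha-synuclein-expressing yeast, so inhibitors of toxicity appear as activators. Growth after 24 hr at 30 deg C in galactose medium is quantified by luminescence.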
# Abeta rescue = A-beta toxicity reversal in yeast; Potency, µM (series often up to 46.1 µM), most hits filed as activators; 410,000 compounds, 0.063% hits; yeast expressing A-beta42, growth rescue, OD600, 48 h; response scale: 0% DMSO, 100% iron-clioquinol control; further: nearly all actives have a fitted effect of over 55% in size
#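 Yeast A-beta toxicity model in growth medium with pinned compounds, 48 h at 30 C; growth read as absorbance at 600 nm. Normalized to FeCl3/clioquinol equimolar mix (positive) and DMSO (negative).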
# An asterisk follows results filed as active; i = inactive; ? = inconclusive; . = no result shown. Unless noted, the call rests on the fitted dose curve; in most records, active means well fitted curve in the direction sought with a large enough effect; inconclusive means small, poorly fitted or top-dose-only effect, or another doubt; inactive means no such curve, though single readings can be large; an effect the other way counts as inactive or inconclusive. Potency means the concentration at half of the fitted maximal effect.
SMILES,TDP43 rescue,uPA surface inh,FUS suppressor,BCR signal inh,aSyn rescue,Abeta rescue
S=C1NCCc2ccc(Cl)cc2C1c1ccccc1 (stereo unspecified),14µM*,5%,i,-5%,?,i
O=C(Nc1nc(-c2ccc(F)c(F)c2)cs1)C1=COCCO1,4µM*,1%,i,?,0%,i
Cc1ccc(Nc2cc(C)nc(-c3ccccc3O)n2)cc1,?,3%,i,?,-13%,i
O=C(NCc1cccc(Cl)c1)c1cc(COc2ccc3ncccc3c2)on1,14µM*,-4%,i,-23%,-11%,i
Cc1oc2c(c1C(=O)NCc1cccnc1)C(=O)c1ccccc1C2=O,35µM*,?,i,?,11%,i
Cc1cccc(NC(=O)CO/N=C/c2ccc3c(c2)OCO3)c1,0%,6%,.,-11%,3%,i
Cc1ccc(NC(=S)NC(=O)C2CCCC2)cc1C,25%,6%,i,?,-23%,8.9µM*
O=C(Cc1ccccc1)Nc1cc(C(=O)c2ccccc2)ccc1N1CCOCC1,13µM*,2%,i,?,.,i
NNc1nc(-c2ccccc2)c2ccccc2n1,8%,.,i,?,-6%,i
O=C(Nc1nc(-c2ccccn2)cs1)c1ccc(F)c(S(=O)(=O)N2CCOCC2)c1,26%,4µM*,i,2%,?,i
O=C(Nc1cccc([N+](=O)[O-])c1)c1cccc(C(=O)Nc2cccc([N+](=O)[O-])c2)c1,14%,9%,i,-16%,0%,i
O=C(Oc1ccc(Cl)c2cccnc12)c1cccc([N+](=O)[O-])c1,9%,-1%,.,?,2%,i
CCC(c1ccc(OC)cc1)c1cn(C)c2ccccc12 (stereo unspecified),.,.,i,.,.,.
O=C1CC(c2nc3ccccc3n2Cc2c(F)cccc2Cl)CN1c1cccc(C(F)(F)F)c1 (stereo unspecified),25µM*,.,i,.,.,i
c1ccc(-c2cc3nc(NCc4ccc5c(c4)OCO5)ccn3n2)cc1,14µM*,.,?,.,14%,?
O=[N+]([O-])c1cccc(C(=S)N2CCN(c3ccccc3)CC2)c1,13µM*,2%,.,2%,10%,i
COc1ccc2c(c1)CC/C2=N\OC(=O)c1ccccc1C,?,3%,i,?,-21%,i
COc1ccc(NC(=O)C(c2ccc(C)cc2)N(C)C(=O)Cc2cccs2)cc1 (stereo unspecified),13µM*,1%,i,-4%,12%,?
CSc1nnc(-c2cccs2)n1C,-4%,-1%,i,-2%,-4%,i
COc1ccc(C2CC(=O)N3CN(c4ccc(C)c(Cl)c4)CSC3=C2C#N)cc1OC (stereo unspecified),?,7.1µM*,i,-1%,7%,i
CCn1c(C)c(C)c2cc(C(=O)N3CCc4ccccc4C3)ccc21,20µM*,?,i,?,26%,.
CSc1ccc(/C=C/C(=O)OCC(=O)NC2CC2)cc1,22µM*,1%,i,-1%,8%,i
Cc1cccc(N(CC(=O)NC2CC2)S(=O)(=O)c2ccc(Cl)cc2)c1,11%,1%,i,5%,8%,i
O=C(N1CCC(n2nc(-c3ccccc3)oc2=O)CC1)C1(c2ccc(Cl)cc2)CC1,22µM*,0%,?,-15%,?,.
Cc1ccc(Nc2ncnc3c2nc2n3CCCC2)c(Br)c1,18µM*,.,i,.,.,i
SMILES,TDP43 rescue,uPA surface inh,FUS suppressor,BCR signal inh,aSyn rescue,Abeta rescue
COc1ccc2c(c1)c1nnc(SC)nc1n2C,2.8µM*,-1%,i,1%,3.5µM*,i
Clc1cc(Cl)c(OCc2nc(-c3ccccn3)no2)cc1Cl,?,0%,i,-3%,0%,i
CCCCN1C(=O)C2(OCCCO2)c2cccc(C)c21,20µM*,3%,i,0%,6%,i
CC1(C)Cc2cccc(C(=O)Nc3ccc(F)cc3F)c2O1,20µM*,12%,i,?,-12%,i
O=C(Cn1nc(C(F)F)cc1C1CC1)NCCC1=CCCCC1,-9%,0%,i,-4%,0%,i
CCOC(=O)c1c(NC(=O)CN2CCN(C)CC2)sc(C(=O)Nc2ccccc2)c1C,2%,-1%,i,?,-5%,i
CCOC(=O)c1c(CSc2ccccc2)oc2ccc(O)cc12,20µM*,5%,i,?,4%,i
COc1cc2c(cc1OC)C(COc1ccc3c(C)cc(=O)oc3c1)N(C(=O)c1cccc(OC)c1OC)CC2 (stereo unspecified),10%,.,i,.,.,i
CC(C)(C)OC(=O)COc1cc(OCC(=O)OC(C)(C)C)c2c(=O)cc(-c3ccccc3)oc2c1,18%,-29%,32µM*,?,0%,i
N#Cc1c(NCc2ccccc2)ccnc1Cl,14µM*,0%,i,.,15%,i
CN(C1CCCCC1)S(=O)(=O)c1ccc(SCC(=O)C(C)(C)C)nc1,20µM*,-7%,i,0%,?,i
COc1ccc(-c2oc(NC(=O)CSc3nncn3C)c(C#N)c2-c2ccc(OC)cc2)cc1,21%,-3%,i,14%,-6%,i
S=C(NCc1ccccn1)Nc1ccc(Cl)cc1Cl,11µM*,4%,i,10%,-16%,i
COCCCNC(=O)/C=C/c1ccc(Cl)cc1Cl,14µM*,-2%,i,1%,0%,i
COc1ccc(S(=O)(=O)N2CCN(Cc3nc4ccc(C)cc4o3)CC2)cc1,18µM*,.,i,.,.,i
COc1ccc(NC(=O)C2Cc3c(-c4cccc(C(C)=O)c4)ccnc3O2)cc1 (stereo unspecified),22µM*,.,i,.,5%,i
COc1cc(OC)cc(C(=O)Nc2cc(NC(=O)c3ccco3)ccc2OC)c1,-3%,1%,i,2%,-8%,i
CS(=O)(=O)c1nc2ccccc2n1Cc1ccccc1,14%,.,i,-11%,6%,i
O=c1cc(-c2ccccc2)cc(-c2ccccc2)n1CCO,9%,-13%,i,-23%,13%,i
COc1ccc(NC(=O)c2cc(-c3cc(Cl)ccc3C)n[nH]2)cc1OC,20µM*,.,i,.,10%,i
CC1Oc2ccccc2N(CC(=O)c2cccc(Cl)c2)C1=O (stereo unspecified),16µM*,-28%,i,-8%,15%,i
O=C(NCc1ccc(F)c(F)c1)c1cccc2c(-c3cccnc3)coc12,13µM*,.,i,.,5%,i
Cc1ccc(C2CCN(C(=O)Nc3ccc(Cl)c(Cl)c3)C2)cc1 (stereo unspecified),?,.,i,?,.,i
Cc1ccc(NC(=O)c2cc(C)nn2-c2ccccc2)cc1,18µM*,-11%,i,-23%,2%,i
